Results from PubChem BioAssay.
Active and inactive are the calls of the source.

How the values were obtained:
[1] = test system: Plasmodium falciparum Sir2 (PF13_0152, Sir2A); assay: pfSir2 binders on small-molecule microarrays, primary screen, biochemical, small-molecule microarray, 635 nm fluorescence (AID 1098); settings: small-molecule microarray binding, fluorescence 635 nm; higher = more signal;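 note: score merges spot fluorescence intensity with its signal-to-noise ratio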
[2] = small-molecule microarray binders of probe aDKK1, primary screen, biochemical, biotinylated probe, 635/667 nm fluorescence (AID 1099); settings: higher = more signal;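 note: score merges 667nm spot fluorescence with signal to noise across triplicate slides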
[3] = small-molecule microarray binders of probe aCHRDL2, primary screen, biochemical, biotinylated probe, 635/667 nm fluorescence (AID 1100); settings: higher = more signal
[4] = splicing luciferase reporter signal modulators, primary screen, spliceosome inhibition project, cell-based, HEK293, splice +/- reporter (AID 1101); settings: luminescence, 24 h, higher = more signal, called active from +8 up or from −8 down;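 note: HEK293 cells carrying a splicing-competent luciferase reporter gene; test concentration not given here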
[5] = biological target: Fibroblast growth factor 10 (Homo sapiens) (UniProt O15520); assay: FGF10 binders on small-molecule microarrays, primary screen, biochemical, small-molecule microarray, 635 nm fluorescence (AID 1102); settings: FGF10 binding, fluorescence 635 nm, higher = more signal
Chain of Fibroblast growth factor 10 (Homo sapiens) (O15520 whole entry, looked up): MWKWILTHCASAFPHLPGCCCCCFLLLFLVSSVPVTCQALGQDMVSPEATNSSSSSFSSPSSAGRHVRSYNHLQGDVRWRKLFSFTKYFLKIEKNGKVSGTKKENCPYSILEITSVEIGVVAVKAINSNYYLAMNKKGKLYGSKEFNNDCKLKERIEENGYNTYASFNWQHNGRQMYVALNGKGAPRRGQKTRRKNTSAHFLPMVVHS

[6] = test system: glycogen synthase kinase-3 (GSK3A per assay name; protocol says GSK3B); assay: GSK3 binders on small-molecule microarrays, primary screen, biochemical, small-molecule microarray, 635 nm fluorescence, GSK3A (AID 1103); settings: small-molecule microarray binding, fluorescence 635 nm; higher = more signal; note: the record names both GSK3A and GSK3B
[7] = biological target: Epidermal growth factor receptor (Homo sapiens) (UniProt P00533); assay: EGFR binders on small-molecule microarrays, primary screen, biochemical, small-molecule microarray, 635 nm fluorescence (AID 1104); settings: EGFR binding, higher = more signal;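 note: score merges 667 nm emission intensity with spot signal to noise over triplicate slides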
Chain of Epidermal growth factor receptor (Homo sapiens) (P00533 whole entry, looked up): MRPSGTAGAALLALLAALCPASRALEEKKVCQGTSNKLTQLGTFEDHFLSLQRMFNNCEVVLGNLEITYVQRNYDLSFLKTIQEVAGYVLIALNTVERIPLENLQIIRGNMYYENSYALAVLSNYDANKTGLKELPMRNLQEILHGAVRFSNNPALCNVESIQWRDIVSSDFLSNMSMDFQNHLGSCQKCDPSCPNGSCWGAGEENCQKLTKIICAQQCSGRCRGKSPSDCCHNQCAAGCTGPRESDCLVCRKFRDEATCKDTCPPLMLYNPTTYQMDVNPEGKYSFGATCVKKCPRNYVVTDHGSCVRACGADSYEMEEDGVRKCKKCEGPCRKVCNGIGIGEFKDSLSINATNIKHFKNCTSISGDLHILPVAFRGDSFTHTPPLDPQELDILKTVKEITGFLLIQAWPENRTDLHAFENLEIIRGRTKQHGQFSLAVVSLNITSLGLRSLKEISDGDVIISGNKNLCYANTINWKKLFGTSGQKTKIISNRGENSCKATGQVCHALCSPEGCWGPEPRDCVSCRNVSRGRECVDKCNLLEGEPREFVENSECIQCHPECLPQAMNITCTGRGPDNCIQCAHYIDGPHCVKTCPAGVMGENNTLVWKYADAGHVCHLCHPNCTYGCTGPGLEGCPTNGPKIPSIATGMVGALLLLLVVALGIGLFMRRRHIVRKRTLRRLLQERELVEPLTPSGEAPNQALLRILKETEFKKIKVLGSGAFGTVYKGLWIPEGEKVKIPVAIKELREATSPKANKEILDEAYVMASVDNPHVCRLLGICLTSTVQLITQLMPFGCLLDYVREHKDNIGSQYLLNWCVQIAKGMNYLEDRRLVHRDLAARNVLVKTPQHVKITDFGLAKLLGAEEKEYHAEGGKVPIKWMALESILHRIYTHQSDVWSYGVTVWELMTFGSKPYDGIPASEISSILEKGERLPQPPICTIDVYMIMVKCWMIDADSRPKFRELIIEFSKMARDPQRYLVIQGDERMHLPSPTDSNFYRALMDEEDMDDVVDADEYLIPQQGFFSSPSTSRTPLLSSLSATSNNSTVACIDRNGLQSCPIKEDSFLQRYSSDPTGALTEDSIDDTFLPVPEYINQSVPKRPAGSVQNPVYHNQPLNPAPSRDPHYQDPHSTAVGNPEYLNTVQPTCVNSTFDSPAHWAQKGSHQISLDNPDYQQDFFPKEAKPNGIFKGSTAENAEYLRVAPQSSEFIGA

[8] = biological target: Follistatin-related protein 3 (Homo sapiens) (UniProt O95633); assay: FSTL3 binders on small-molecule microarrays, primary screen, biochemical, small-molecule microarray, 635 nm fluorescence (AID 1105); settings: FSTL3 binding, higher = more signal;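 note: score merges emission near 667 nm and signal to noise per printed spot across three slides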
Chain of Follistatin-related protein 3 (Homo sapiens) (O95633 whole entry, looked up): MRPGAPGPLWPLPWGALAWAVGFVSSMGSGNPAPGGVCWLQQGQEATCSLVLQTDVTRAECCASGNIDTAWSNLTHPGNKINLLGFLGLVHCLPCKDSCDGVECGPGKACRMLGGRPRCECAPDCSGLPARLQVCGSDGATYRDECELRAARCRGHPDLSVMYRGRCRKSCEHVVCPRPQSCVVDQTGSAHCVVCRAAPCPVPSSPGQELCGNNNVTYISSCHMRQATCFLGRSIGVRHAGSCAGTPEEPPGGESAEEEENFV

[9] = biological target: Dickkopf-related protein 1 (Homo sapiens) (UniProt O94907); assay: DKK1 binders on small-molecule microarrays, primary screen, biochemical, small-molecule microarray, 635 nm fluorescence scan (AID 1106); settings: DKK1 binding, higher = more signal;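 note: score merges emission near 667 nm with signal to noise over three replicate slides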
Chain of Dickkopf-related protein 1 (Homo sapiens) (O94907 whole entry, looked up): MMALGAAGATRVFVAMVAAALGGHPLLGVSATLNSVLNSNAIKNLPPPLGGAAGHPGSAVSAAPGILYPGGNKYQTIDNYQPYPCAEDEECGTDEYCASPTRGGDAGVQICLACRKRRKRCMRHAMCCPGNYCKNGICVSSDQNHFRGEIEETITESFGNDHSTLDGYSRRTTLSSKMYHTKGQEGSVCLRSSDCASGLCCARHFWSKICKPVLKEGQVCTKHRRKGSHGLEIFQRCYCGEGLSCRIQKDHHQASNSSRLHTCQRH

[10] = test system: Inhibin beta A chain (activin A); assay: INHBA (activin A) binders on microarrays, primary screen, biochemical, small-molecule microarray, 635 nm fluorescence scan (AID 1107); settings: small-molecule microarray binding, higher = more signal;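 note: mouse activin A protein probed at 4.33 µg/mL on printed slides; score merges bound-protein fluorescence near 667 nm with spot signal-to-noise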
[11] = test system: Human papillomavirus type 1a protein E7 (residues 44-93); assay: HPV1a E7 fragment binders on microarrays, primary screen, biochemical, small-molecule microarray, residues 44-93, 635 nm fluorescence (AID 1108); settings: small-molecule microarray binding, fluorescence 635 nm; higher = more signal;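 note: E7 fragment applied at 1 µg/mL in TBST for 1 h at 4 C; score combines spot fluorescence with its signal to noise ratio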
[12] = modulators of HCV replicon luciferase signal, primary screen, HCV replication inhibitor project, Huh7 cells, luciferase reporter (AID 1109); settings: 48 h, higher = more signal;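 note: huh7 hepatoma cells harbouring a luciferase neomycin HCV replicon reporter; luciferase luminescence as measure of HCV replicon replication; test concentration not given here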
[13] = biological target: Left-right determination factor 2 (Homo sapiens) (UniProt O00292); assay: LEFTY2 binders on small-molecule microarrays, primary screen, biochemical, small-molecule microarray, 635 nm fluorescence scan (AID 1110); settings: LEFTY2 binding, higher = more signal
Chain of Left-right determination factor 2 (Homo sapiens) (O00292 whole entry, looked up): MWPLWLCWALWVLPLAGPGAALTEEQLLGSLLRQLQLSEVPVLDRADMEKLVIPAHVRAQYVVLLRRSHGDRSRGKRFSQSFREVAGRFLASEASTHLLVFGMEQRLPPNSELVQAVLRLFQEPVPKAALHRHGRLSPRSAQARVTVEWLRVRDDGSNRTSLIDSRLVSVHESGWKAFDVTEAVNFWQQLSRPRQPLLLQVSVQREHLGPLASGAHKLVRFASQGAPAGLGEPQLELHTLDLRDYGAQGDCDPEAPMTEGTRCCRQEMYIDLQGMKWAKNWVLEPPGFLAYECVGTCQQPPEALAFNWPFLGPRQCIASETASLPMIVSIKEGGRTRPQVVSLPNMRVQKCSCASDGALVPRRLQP

[14] = biological target: Calmodulin-1 (Homo sapiens) (UniProt P0DP23); assay: CALM1 binders on microarrays, EGTA buffer, profiling panel, biochemical, small-molecule microarray, Cy5-labelled CALM1 (AID 1111); settings: Cy5-CALM1 binding fluorescence, higher = more signal;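 note: labelled calmodulin applied in Tris saline Tween buffer holding calcium plus EGTA and DTT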
[15] = biological target: Calmodulin-1 (Homo sapiens) (UniProt P0DP23); assay: calcium-bound CALM1 binders on microarrays, profiling panel, artefact control for SMM control-protein annotation, biochemical, small-molecule microarray, Cy5-labelled CALM1, plus calcium (AID 1112); settings: Cy5-CALM1 binding fluorescence, higher = more signal;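 note: score merges spot fluorescence with signal to noise from triplicate slides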
[16] = small-molecule microarray binders of probe aWnt5a, primary screen, biochemical, biotinylated probe, 635/667 nm fluorescence (AID 1113); settings: higher = more signal;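 note: score merges 667 nm fluorescence intensity with signal-to-noise per printed feature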
[17] = small-molecule microarray binders of probe aShh, primary screen, biochemical, biotinylated probe, 635/667 nm fluorescence (AID 1114); settings: higher = more signal;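 note: probe is biotin-labelled aShh protein from a stem cell growth factor screen; measures binding of labelled protein to compounds printed on the slide; score merges feature fluorescence at 667 nm with signal-to-noise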
[18] = small-molecule microarray binders of probe aNog, primary screen, biochemical, biotinylated probe, 635/667 nm fluorescence (AID 1115); settings: higher = more signal;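 note: probe is biotinylated aNog protein used at 0.15 µg/mL for 1 h at 4 C; z-score combines 667 nm fluorescence of each spot with its signal to noise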
[19] = biological target: Torsin-1A-interacting protein 1 (Homo sapiens) (UniProt Q5JTV8); assay: LAP1 binders from COS7 cell lysate, primary screen, small-molecule microarray, 635/667 nm fluorescence (AID 1116); settings: COS7-hLAP1 lysate binding, 635 nm fluorescence, higher = more signal
Chain of Torsin-1A-interacting protein 1 (Homo sapiens) (Q5JTV8 whole entry, looked up): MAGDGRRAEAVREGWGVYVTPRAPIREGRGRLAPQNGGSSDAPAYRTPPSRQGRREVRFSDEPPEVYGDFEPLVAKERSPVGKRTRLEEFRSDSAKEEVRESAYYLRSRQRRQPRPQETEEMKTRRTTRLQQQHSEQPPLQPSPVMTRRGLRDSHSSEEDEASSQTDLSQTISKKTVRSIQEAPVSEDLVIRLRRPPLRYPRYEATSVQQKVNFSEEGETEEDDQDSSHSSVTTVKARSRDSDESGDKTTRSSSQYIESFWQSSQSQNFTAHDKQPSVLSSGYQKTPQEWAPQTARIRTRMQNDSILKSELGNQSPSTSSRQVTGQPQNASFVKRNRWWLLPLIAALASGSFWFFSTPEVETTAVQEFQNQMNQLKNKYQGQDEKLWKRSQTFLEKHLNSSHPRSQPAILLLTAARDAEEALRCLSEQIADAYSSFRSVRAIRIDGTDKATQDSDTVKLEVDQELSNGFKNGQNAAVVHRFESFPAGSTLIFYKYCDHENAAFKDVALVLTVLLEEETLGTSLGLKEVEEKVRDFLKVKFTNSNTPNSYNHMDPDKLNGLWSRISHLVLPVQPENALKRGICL

[20] = biological target: Alpha-bungarotoxin (Bungarus multicinctus) (UniProt P60615); assay: alpha-bungarotoxin binders on microarray, profiling panel, artefact control for SMM control protein annotation, biochemical, small-molecule microarray, Alexa647 label, 635/667 nm fluorescence (AID 1117); settings: alpha-BTX-A647 binding fluorescence, higher = more signal
Chain of Alpha-bungarotoxin (Bungarus multicinctus) (P60615 whole entry, looked up): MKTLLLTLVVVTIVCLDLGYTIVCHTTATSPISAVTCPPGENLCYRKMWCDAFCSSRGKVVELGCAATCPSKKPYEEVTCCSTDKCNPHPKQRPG

| SMILES | composite z-score [1] | composite z-score [2] | composite z-score [3] | z-score [4] | composite z-score [5] | composite z-score [6] | composite z-score [7] | composite z-score [8] | composite z-score [9] | composite z-score [10] | composite z-score [11] | z-score [12] | composite z-score [13] | composite z-score [14] | composite z-score [15] | composite z-score [16] | composite z-score [17] | composite z-score [18] | composite z-score [19] | composite z-score [20] |
| --- | --- | --- | --- | --- | --- | --- | --- | --- | --- | --- | --- | --- | --- | --- | --- | --- | --- | --- | --- | --- |
| CC(C)N1CC=CC23O[C@@H]4C=CCOC(=O)[C@@H]4[C@H]2C(=O)N(CCCO)[C@@H]3C1=O (stereo not given in full) | 1.95 | -0.286 | 0.627 | -3 (inactive) | -0.0827 | 0.0274 | -0.42 | -0.123 | -0.74 | 0.929 | 1.49 | -0.223 | -0.932 | -0.373 | 0.731 | -0.18 | -0.123 | -0.196 | 1.47 | -0.381 |
| C=CCOC(=O)[C@H]1[C@@H]2C(=O)O[C@@H](c3ccccc3)[C@@H](c3ccccc3)N2[C@@H](c2ccc(OCCOC(=O)[C@H]3C[C@H]4C(=O)N[C@@H](CCCCNC(C)=O)C(=O)N4[C@H]3c3ccc(O)cc3)cc2)[C@]12C(=O)Nc1ccccc12 | 0.611 | 0.258 | 0.493 | -1.18 (inactive) | 0.776 | 1.28 | 0.915 | 0.932 | 1.31 | 0.351 | 0.94 | -0.103 | 0.594 | 1.03 | 0.328 | -0.124 | 0.157 | 0.0322 | 1.67 | 1.89 |
| COc1ccc(NC(=O)O[C@H]2[C@H](OC(=O)Nc3ccccc3)[C@@H](OC(=O)Nc3ccccc3)[C@@H](OC)O[C@@H]2CO)cc1 | 1.55 | 0.25 | 0.39 | -1.67 (inactive) | 1.5 | 1.31 | 0.0729 | 0.83 | 0.396 | 0.385 | 1.28 | -3.04 | 0.298 | 1.41 | -0.298 | 0.107 | -0.0813 | 0.564 | 1.25 | 0.577 |
| CC(C)[Si](C#C[Si](C(C)C)(C(C)C)C(C)C)(O[C@H](C)c1cn([C@H](CO)Cc2ccccc2)nn1)C(C)C | 0.107 | -0.229 | -0.316 | -0.0126 (inactive) | 0.0848 | 0.229 | 0.0255 | -0.0447 | 0.377 | 0.201 | 0.534 | -0.677 | 0.182 | -0.0641 | -0.393 | -0.0924 | -0.0977 | -0.122 | 0.227 | -0.0846 |
| C=CCNC(=O)[C@H]1[C@@H]2C(=O)O[C@@H](c3ccccc3)[C@@H](c3ccccc3)N2[C@@H](c2ccc(O)cc2)[C@]12C(=O)N(C(=O)OCCOC)c1ccccc12 | 1.27 | -0.689 | -0.0623 | -1.59 (inactive) | 1.24 | 0.226 | 1.11 | 0.552 | 0.298 | 0.204 | 1.42 | -0.585 | 0.18 | 0.763 | -0.0816 | -0.0573 | -0.331 | -0.206 | 0.793 | 0.712 |
| Cc1ccc(S[C@]2(C(=O)O)CC(=O)N(Cc3cc(C(F)(F)F)cc(C(F)(F)F)c3)[C@@H]2c2ccc(CO)cc2)cc1 | 1.2 | 0.326 | 1.14 | -0.262 (inactive) | -1.65 | -1.03 | -1.89 | -1.92 | -2.26 | -0.131 | -0.0234 | -0.0295 | -2.28 | -0.743 | 0.168 | -0.226 | -0.0483 | -0.0733 | -0.155 | -0.876 |
| COCCCNC(=O)[C@@]1(Sc2ccc(C)cc2)CC(=O)N(C2CCCCC2)[C@@H]1c1ccc(CO)cc1 | 0.0677 | 0.196 | 0.899 | -0.397 (inactive) | 0.229 | -0.823 | -0.687 | -1.1 | -1.65 | 0.446 | 0.104 | -1.19 | -0.942 | -0.206 | 0.0573 | -0.0799 | -0.0643 | 0.684 | 0.447 | -0.255 |
| COc1ccccc1CN1C(=O)c2ccccc2[C@](Cc2ccccc2I)(C(=O)NCC(F)(F)F)[C@@H]1c1ccc(CO)cc1 | 1.31 | 0.984 | 0.854 | 0.377 (inactive) | 0.7 | 1.29 | -0.24 | 1.1 | -0.532 | 0.513 | 0.905 | -1.16 | -0.201 | 2.03 | 0.731 | 0.0559 | -0.106 | 0.0286 | 1.42 | 1.36 |
| COC(=O)C(CC#Cc1ccc2c(c1)[C@]1(C(=O)N2)[C@H](C(=O)N2CCN(c3ncccn3)CC2)[C@H]2C(=O)O[C@H](c3ccccc3)[C@H](c3ccccc3)N2[C@@H]1c1ccc(OCCO)cc1)C(=O)OC | 1.22 | 0.0224 | -0.0434 | -0.152 (inactive) | 1.17 | 0.994 | 0.68 | 1.39 | 0.612 | 0.0693 | 1.45 | -1.7 | 0.839 | 0.918 | 0.245 | -0.0792 | -0.144 | 0.0574 | 0.624 | 2.21 |
| CC1CC/C=C\[C@H]2OC34C=CCN(C(C)C)C(=O)[C@H]3N(CCCCCCO)C(=O)[C@@H]4C2C(=O)O1 (stereo not given in full) | 0.733 | -0.242 | 0.417 | -0.935 (inactive) | -1.16 | -1.22 | -0.755 | -0.931 | -1.24 | 0.25 | -1.9 | -0.729 | -0.83 | -0.295 | 0.571 | -0.15 | -0.117 | 0.0595 | -0.673 | -0.706 |
| C=CC[C@]1(C(=O)NCCN2CCOCC2)N=C(c2ccc(OCCCO)cc2)O[C@H]1c1ccccc1CN=[N+]=[N-] | 0.817 | 0.96 | 0.723 | 0.346 (inactive) | 1.2 | 0.703 | 0.409 | -0.0125 | 1.54 | 1.57 | 0.396 | -1.59 | 0.632 | 0.21 | -0.528 | 0.0023 | -0.203 | -0.193 | 0.554 | -0.0452 |
